EphB4 ephrin blk – antagonists of human EphB4-ephrin-B2 interaction; inhibition, % at 7 µM; EphB4 LBD / TNYL-RAW-Alexa532 peptide, fluorescence polarization; 0.15% of 97,000 active; P54760;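 active = inhibition above the screen-wide mean inhibition plus 3 SD, cut at about 15% in these data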;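 note: 0% = DMSO wells and 100% = excess unlabeled TNYL-RAW peptide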
PTPN22 inh 2 – LYP (human) phosphatase inhibition | 0.21% of 96,000 active | Q9Y2R2 | inhibition, % at 2 µM | AID 640 | recombinant LYP catalytic domain, DiFMUP fluorescence;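 active = inhibition at 2 µM at or above a set limit, the screen mean plus 3 SD, cut at about 24% in these data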;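 note: 0% = DMSO with enzyme and 100% = enzyme fully blocked by orthovanadate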
Target sequence (Q9Y2R2 whole entry, looked up, the tested form may be a part): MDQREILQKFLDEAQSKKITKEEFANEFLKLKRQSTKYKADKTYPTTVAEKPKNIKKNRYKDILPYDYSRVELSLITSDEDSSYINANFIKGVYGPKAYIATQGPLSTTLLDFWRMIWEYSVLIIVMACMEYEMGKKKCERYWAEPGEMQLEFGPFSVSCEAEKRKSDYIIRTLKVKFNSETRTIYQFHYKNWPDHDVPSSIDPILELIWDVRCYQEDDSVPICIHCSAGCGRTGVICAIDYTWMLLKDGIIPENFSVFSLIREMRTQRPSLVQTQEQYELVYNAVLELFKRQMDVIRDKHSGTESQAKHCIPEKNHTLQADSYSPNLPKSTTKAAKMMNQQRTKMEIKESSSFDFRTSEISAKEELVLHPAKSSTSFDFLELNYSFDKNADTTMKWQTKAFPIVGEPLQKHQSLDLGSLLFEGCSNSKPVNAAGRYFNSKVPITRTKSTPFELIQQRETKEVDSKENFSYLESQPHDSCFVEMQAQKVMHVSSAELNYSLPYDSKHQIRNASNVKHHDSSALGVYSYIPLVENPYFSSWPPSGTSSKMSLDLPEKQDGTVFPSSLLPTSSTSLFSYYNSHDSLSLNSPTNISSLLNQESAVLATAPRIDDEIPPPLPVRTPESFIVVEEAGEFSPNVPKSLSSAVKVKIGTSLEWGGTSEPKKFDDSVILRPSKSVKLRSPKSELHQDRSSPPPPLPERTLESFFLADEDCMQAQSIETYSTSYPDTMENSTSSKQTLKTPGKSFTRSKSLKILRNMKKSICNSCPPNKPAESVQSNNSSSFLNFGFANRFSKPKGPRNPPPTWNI
sEH inhibitor – blocks human soluble epoxide hydrolase activity; 0.34% of 91,000 active; inhibition, % at 2 µM; recombinant human sEH enzymatic activity assay; in the data active = inhibition above about 80%
LYP act – increases human PTPN22 phosphatase activity. Q9Y2R2. recombinant LYP, DiFMUP fluorescence; 0 = plate median, 100 = signal doubled. activation, % at 2 µM. 0.11% of 96,000 active. AID 697;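 active = activation at 2 µM above a set limit, the mean plus 5 SD, cut at about 37% in these data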
sEH activator – activators of human soluble epoxide hydrolase. purified human sEH enzymatic activity, activator screen. activation, % at 2 µM. AID 717. P34913. 0.04% of 91,000 active; in the data active = activation above about 37%
PLAP act – activators of human placental alkaline phosphatase. P05187. purified PLAP enzyme, luminescent substrate read-out; hits give high values. activation fold at 20 µM. 1.2% of 96,000 active; in the data active = activation fold above about 2
Starred values were filed as active, the others as inactive; . = no result shown. Most compounds without a hit are left out; they make up all but 1.6% or so of the library.

SMILES	EphB4 ephrin blk	PTPN22 inh 2	sEH inhibitor	LYP act	sEH activator	PLAP act
Cc1cccc(NC(=S)NNC(=O)CC(C)O)c1C (stereo unspecified)	0.8	-1.8	6.1	6.1	-6.4	2*
CC(C)(C)c1ccc(OCC(=O)Nc2ccc(-c3nc4cccnc4o3)cc2)cc1	-2.6	13.2	-5.2	-13.3	6.7	2*
COc1ccc(-c2n[nH]c(=S)n2CC(C)C)cc1	2.5	0.9	7.2	1.0	-7.1	2.5*
CC1=Nn2c(nnc2-c2cc(-c3ccccc3)n[nH]2)SC1	6.4	2.7	-3.0	0.0	5.9	.
Cc1cc(C)c(-c2cc(C(=O)Nc3c(C)n(C)n(-c4ccccc4)c3=O)[nH]n2)c(O)c1	-5.2	-9.4	-1.8	7.9	3.1	2.2*
COc1cc2c(C(=O)NCc3ccc(C)o3)cn(CC(C)C)c(=O)c2cc1OC	-1.8	0.7	.	-0.9	.	1.3
CCCCCC(=O)N/N=C(\C)c1ccccn1	0.8	12.7	5.3	-7.8	-4.9	2.4*
COCCNc1ncnc2nc[nH]c12	3.4	-2.1	.	-0.5	.	1
Cn1c(NC(=O)c2cccnc2)nc2ccccc21	-4.6	-0.9	1.2	-2.0	-1.6	2*
O=C(CN1CCOCC1)Nc1nc(-c2ccc3c(c2)CCN3S(=O)(=O)c2ccccc2)cs1	-3.7	6.4	-0.5	-10.2	1.0	2*
Cc1ccc(-n2c(Cc3ccccc3)nnc2SCC(=O)NNC(=O)Cc2ccccc2)cc1	3.4	3.6	12.9	0.2	-11.2	2.8*
COc1ccccc1NC(=O)CC1C(=O)NCCN1C(=O)Nc1ccccc1 (stereo unspecified)	0.9	-5.8	-1.5	6.4	0.8	0.8
Cc1c(C(=O)NCCN2CCOCC2)oc2ccc(S(=O)(=O)N3CCCCCC3)cc12	.	.	.	.	.	1.6
C=CCn1c(SCc2c(C(=O)OC)sc(N)c2C(=O)OC)nnc1-c1ccc(Br)cc1	-3.6	-15.7	-7.8	15.2	6.0	1.6
Cc1csc(NC(=O)C2CCN(S(=O)(=O)c3ccc4c(c3)oc(=O)n4C)CC2)n1	1.1	2.6	12.6	-3.2	-14.9	1.1
COC(=O)C(NC(=O)C(C)Oc1ccccc1)C(C)C (stereo unspecified)	0.3	-14.5	-16.9	8.6	21.4	0.9
COc1ccc2[nH]c(C(=O)O)c(NS(=O)(=O)c3ccc(Cl)s3)c2c1	5.4	8.6	-4.4	-9.6	5.7	2.2*
Cc1nc(NC(=O)CC(C)C)sc1-c1csc(Nc2ccc(Cl)cc2Cl)n1	4.7	20.9	25.3	-17.6	-24.8	1.1
CCc1nc(SCC(=O)Nc2ccccc2C(=O)OC)n[nH]1	2.1	-5.6	4.6	4.2	-3.4	2*
Cc1ccc(NC(=O)NCCc2ccc(S(N)(=O)=O)cc2)cc1	-6.9	-5.8	.	3.2	.	0.9
CC(C(=O)NCc1cccnc1)N1C(=O)c2ccccc2C1=O (stereo unspecified)	-0.1	-15.7	0.0	10.9	1.5	.
O=C(COC(=O)[C@H](Cc1ccccc1)NC(=O)c1ccco1)NC(c1ccccc1)c1ccccc1	1.9	7.0	12.8	-4.2	-10.2	0.8
COc1ccc(OC)c(Nc2cc(C)nc3nc(C)nn23)c1	.	.	.	.	.	2*
Cc1nn(C(=O)c2cccc([N+](=O)[O-])c2)c(C)c1Sc1ccccc1	-1.3	2.6	4.7	2.8	-4.7	1.2
O=[N+]([O-])c1cc2c(c(CSc3nnc(Nc4ccccc4)s3)c1)OCOC2	7.7	9.6	10.2	-7.9	-12.0	1.1
SMILES	EphB4 ephrin blk	PTPN22 inh 2	sEH inhibitor	LYP act	sEH activator	PLAP act
CC(C)(C)c1cc(NCCCn2ccnc2)n2ncc(-c3ccc(Cl)cc3)c2n1	9.3	37.5*	-7.7	-35.8	10.8	1
Cc1ccc(C(=O)n2nc(-c3ccco3)nc2N)cc1	4.9	28.8*	2.6	-27.5	-5.3	1
Cc1ccc(OCCSc2ncnc3nc[nH]c23)cc1	0.2	5.1	9.8	-4.6	-13.6	2.4*
O=C(N/N=C/c1ccc(O)cc1)c1csc2ccccc12	-1.4	5.9	84.1*	-3.7	-84.0	1.2
O=C(O)c1cccnc1Oc1ccccc1	6.3	0.9	7.7	-2.3	-6.5	.
O=C(NCc1ccco1)c1ccc2nc3sc4c(c3c(=O)n2c1)CCCC4	0.4	24.8*	-5.7	-26.5	3.2	1.3
Cc1ccc(C(=O)NC(=S)NCC2CCCO2)cc1 (stereo unspecified)	-9.2	4.2	6.2	0.8	-3.9	0.9
CCNC(=O)COc1cc(C)c(Cl)c(C)c1	0.7	24.6*	-6.7	-25.0	4.7	0.9
Cc1cc2nc3c(c(=O)n2[nH]1)CCCC3	5.4	3.7	-34.0	-2.1	37.3*	0.9
COc1ccc(-c2[nH]ncc2-c2ccc3c(c2)OCCO3)c(O)c1	.	.	.	.	.	2.1*
CC(SC1CCCC1)C(=O)NC(C)(C#N)C(C)C (stereo unspecified)	-3.0	0.1	-3.2	-0.5	1.6	1
CCN1CCc2c(C#N)c(N3CCCCC3)nc(N3CCOCC3)c2C1	2.7	-1.1	8.2	0.0	-8.5	1.3
O=c1c2c(nc3cc(-c4ccccc4)[nH]n13)CCC2	-9.1	-10.9	.	8.3	.	1.1
O=C(N/N=C1/C(=O)c2cccc3cccc1c23)c1ccc(Cl)cc1	24.9*	17.1	-5.8	-14.7	7.8	1.6
N#Cc1nc(-c2ccc(OCc3ccc(Cl)cc3)cc2)oc1NCCCn1ccnc1	-5.1	25.5*	-2.1	-26.9	2.3	1.2
C=CCC(C#Cc1ccc(C)cc1)N(CC)CC (stereo unspecified)	2.1	-0.8	3.2	3.4	-4.1	1.7
CCCc1nc(SCC(=O)N2CCC(Cc3ccccc3)CC2)c2c(=O)n(C)c(=O)n(C)c2n1	-1.3	12.4	5.8	-12.4	-4.3	1.4
Cc1cc(C)cc(-n2c(C)cc(/C=N/NC(=O)CN(c3c(C)cccc3C)S(C)(=O)=O)c2C)c1	1.0	-2.9	-5.2	-0.1	7.5	2*
Cc1ccc(S(=O)(=O)/N=C2/NC(=O)/C(=C/c3cccnc3)S2)cc1	8.8	1.7	-1.2	1.8	1.8	1.1
COc1ccc(C(=O)CN2C(=O)NC(C)(c3ccccc3)C2=O)cc1OC (stereo unspecified)	5.0	0.7	-1.0	2.7	2.2	1
O=C(CCl)Nc1ccccc1Sc1ccccc1	-10.8	-20.0	-9.9	19.5	8.0	0.9
COc1cc(/C=N/N(C)c2ccccc2)cc(Cl)c1O	3.2	4.7	5.7	-3.3	-7.8	0.9
Cc1ccc2nc(SCC(=O)N(CC(C)C)c3c(N)n(CC(C)C)c(=O)[nH]c3=O)[nH]c2c1	-0.4	8.7	-0.8	-5.6	0.6	2.3*
Cc1cc(OCC(=O)N2CCCC2)cc(C)c1Cl	0.4	0.5	2.6	-1.0	2.7	1.3
Cc1ccc(NC(=O)N/C=C/c2ccco2)c(C)c1	4.5	7.2	30.6	-4.1	-28.9	2.4*

Screens deposited in PubChem by several laboratories.
